We go through 22 compounds from PubChem BioAssay (EPA / NIEHS).

Inconclusive results are not listed. The source made the active and inactive calls. The calls were made as follows, unless noted: active = hit-call score of the fitted dose curve at least 0.9, where 1 is the maximum; inconclusive = response in the unintended direction; inactive = score below 0.9.

For test [1], the target named is Retinoic acid receptor RXR-alpha (Homo sapiens) (UniProt P19793). Description: OT_NURR1_NURR1RXRa_0480: Odyssey Thera (OT) 8-hour HEK293T Protein Complementation Assay for Nurr1/retinoid X receptor (RXR) (AID 2283385). The essentials:
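Compounds are applied to HEK293T cells carrying Nurr1 and RXRα linked to reporter fragments. After 8 h, fluorescence intensity reports heterodimer formation, with DMSO as baseline.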

Test [2] has the same target. Description: OT_NURR1_NURR1RXRa_1440: Odyssey Thera (OT) 24-hour HEK293T Protein Complementation Assay for Nurr1/retinoid X receptor (RXR) (AID 2283386). The essentials:
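Measured as fluorescence from a reconstituted split reporter, this 24 h HEK293T complementation assay scores compound-induced gain of Nurr1/RXRα association relative to DMSO.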

In test [3] the target is Peroxisome proliferator-activated receptor gamma (Homo sapiens) (UniProt P37231). As to the kind of experiment: OT_PPARg_PPARgSRC1_0480: Odyssey Thera (OT) 8-hour Protein-Complementation Assay for Peroxisome Proliferator-activated Receptor Gamma / SRC-1 Co-activator (AID 2283387).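 Also: nuclear to cytoplasmic split Venus YFP fluorescence ratio reporting PPARg SRC-1 interaction.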 A digest of the protocol: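 HEK293T transiently transfected with PPARg and SRC-1 fused to Venus YFP fragments, compounds 8 h at 37C. Fixed, Draq5-stained cells imaged; nuclear/cytoplasmic 488 nm fluorescence ratio over at least 350 cells per image; gain fitted versus DMSO.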

Test [4] shares this target. Description: OT_PPARg_PPARgSRC1_1440: Odyssey Thera (OT) 24-hour Protein-Complementation Assay for Peroxisome Proliferator-activated Receptor Gamma/ SRC-1 Co-activator (AID 2283388). The essentials:
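Readout: nuclear-to-cytoplasmic 488 nm fluorescence ratio, ≥350 cells per image, 8 images per well, after 24 h compound exposure of HEK293T expressing PPARg/SRC-1 split-YFP fusions. Activity fitted in positive direction against DMSO.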

The nature of test [5]: CEETOX_H295R_11DCORT: CeeTox H295R High-throughput Steroidogenesis Assay for 11-Deoxycortisol (11DCORT) (AID 2283432; active = hit-call score of the fitted dose curve at least 0.9, where 1 is the maximum; inactive = score below 0.9;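 as to AC50: human adrenal H295R cells prestimulated with 10 µM forskolin for 48 h; 11-deoxycortisol secreted into the medium measured by LC-MS/MS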). Conditions: actives raise or lower the signal. The essentials: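 H295R cells prestimulated 48 h with 10 uM forskolin, then exposed 48 h to chemical in 0.1% DMSO. 11-Deoxycortisol in medium quantified by HPLC-MS/MS after MTBE extraction; bidirectional fit versus DMSO. MTT viability read in same wells.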

Test [6] is described as follows: CEETOX_H295R_OHPREG: CeeTox H295R High-throughput Steroidogenesis Assay for OH-Pregnenolone (OHPREG) (AID 2283434; active = hit-call score of the fitted dose curve at least 0.9, where 1 is the maximum; inactive = score below 0.9). Conditions: actives raise or lower the signal. The essentials: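 Hormone levels in spent medium were measured by tandem mass spectrometry following liquid-liquid extraction. Cells (H295R) had been forskolin-stimulated (10 uM, 48 h) before a 48 h chemical exposure at 0.1% DMSO, with activity fitted in both directions against DMSO.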

A short description of test [7]: CEETOX_H295R_OHPROG: CeeTox H295R High-throughput Steroidogenesis Assay for OH-Progesterone (OHPROG) (AID 2283435; active = hit-call score of the fitted dose curve at least 0.9, where 1 is the maximum; inactive = score below 0.9). Conditions: actives raise or lower the signal. The essentials: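 Secreted 17alpha-hydroxyprogesterone is read by tandem MS from media of forskolin-primed H295R cells dosed with chemical for 48 h. Activity is fitted in both directions against DMSO baseline; cytotoxic concentrations are re-tested diluted.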

The nature of test [8]: CEETOX_H295R_ANDR: CeeTox H295R High-throughput Steroidogenesis Assay for Androstenedione (ANDR) (AID 2283436; active = hit-call score of the fitted dose curve at least 0.9, where 1 is the maximum; inactive = score below 0.9;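 also: human H295R adrenal cells exposed for 48 h with androstenedione measured in medium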). Conditions: actives raise or lower the signal. A digest of the protocol:
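Read-out is androstenedione secreted into medium, measured by tandem mass spectrometry after liquid-liquid extraction. Cells were H295R, dosed for 48 h per modified OECD 456; activity fitted in both directions relative to DMSO.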

Test [9] can be described thus: CEETOX_H295R_CORTIC: CeeTox H295R High-throughput Steroidogenesis Assay for Corticosterone (CORTIC) (AID 2283437; active = hit-call score of the fitted dose curve at least 0.9, where 1 is the maximum; inactive = score below 0.9;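 also: corticosterone secreted into medium quantified by mass spectrometry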;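 as to AC50: human H295R adrenal cells prestimulated with forskolin before chemical exposure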). Conditions: actives raise or lower the signal. The essentials:
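Corticosterone secreted into medium is measured by reverse-phase HPLC with tandem MS following liquid-liquid extraction. Cells are forskolin-stimulated (10 uM, 48 h) before 48 h test exposure; activity fitted in both directions against DMSO.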

Test [10] can be described thus: CEETOX_H295R_CORTISOL: CeeTox H295R High-throughput Steroidogenesis Assay for Cortisol (AID 2283438; active = hit-call score of the fitted dose curve at least 0.9, where 1 is the maximum; inactive = score below 0.9;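 also: cortisol secreted into medium quantified by LC-MS/MS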). Conditions: actives raise or lower the signal. A digest of the protocol:
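Human adrenocortical H295R cells (passage ≤10) received test chemicals for 48 h after forskolin priming. Secreted cortisol was measured by LC-MS/MS.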

A short description of test [11]: CEETOX_H295R_DOC: CeeTox H295R High-throughput Steroidogenesis Assay for DOC (AID 2283439; active = hit-call score of the fitted dose curve at least 0.9, where 1 is the maximum; inactive = score below 0.9). Conditions: actives raise or lower the signal. The essentials:
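Secreted DOC was quantified from H295R media by HPLC-MS/MS after 48 h chemical exposure following 48 h forskolin (10 uM) prestimulation. Values were fitted in both directions relative to DMSO, the negative control and baseline.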

Test [12] in a line: CEETOX_H295R_PROG: CeeTox H295R High-throughput Steroidogenesis Assay for Progesterone (PROG) (AID 2283442; active = hit-call score of the fitted dose curve at least 0.9, where 1 is the maximum; inactive = score below 0.9;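 as to AC50: human H295R adrenal cells primed with 10 µM forskolin before dosing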). Conditions: actives raise or lower the signal. A digest of the protocol: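 Progesterone read-out: HPLC-MS/MS on MTBE extracts of conditioned medium after 48 h chemical exposure of forskolin-primed (10 uM, 48 h) H295R cells. Gain or loss of signal was fitted relative to DMSO baseline.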

Read-out in test [13]: Tumor necrosis factor receptor superfamily member 6 (Homo sapiens) (UniProt P25445)
Description: LTEA_HepaRG_FAS: Life Technologies and Expression Analysis (LTEA) Assay for Fas cell surface death receptor (FAS) using HepaRG (AID 2283447; active = hit-call score of the fitted dose curve at least 0.9, where 1 is the maximum; inactive = score below 0.9). Conditions: mRNA level, 48 h; actives raise or lower the signal. A digest of the protocol: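 FAS transcript level was measured by TaqMan qRT-PCR against three housekeeping genes after 48 h chemical exposure. Cells were HepaRG, 0.5% DMSO vehicle, with a top concentration of 100 uM and half-log dilutions over eight points, in duplicate.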

Read-out in test [14]: Fatty acid synthase (Homo sapiens) (UniProt P49327)
Description: LTEA_HepaRG_FASN: Life Technologies and Expression Analysis (LTEA) Assay for Fatty Acid Synthase (FASN) using HepaRG (AID 2283448; active = hit-call score of the fitted dose curve at least 0.9, where 1 is the maximum; inactive = score below 0.9). Conditions: mRNA level, 48 h; actives raise or lower the signal. A digest of the protocol:
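Transcript-level assay: HepaRG liver cells are treated for 48 h across an eight-point range topping at 100 uM, and FASN mRNA, normalized to three housekeeping genes, is compared with DMSO controls in both directions.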

Read-out in test [15]: Cyclin D2 (CCND2), CCND2 (gene 894)
Description: LTEA_HepaRG_CCND2: Life Technologies and Expression Analysis (LTEA) Assay for Cyclin D2 (CCND2) using HepaRG (AID 2283449; active = hit-call score of the fitted dose curve at least 0.9, where 1 is the maximum; inactive = score below 0.9). Conditions: mRNA level, 48 h; actives raise or lower the signal. A digest of the protocol: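 Read-out is CCND2 mRNA level measured by qRT-PCR in human HepaRG liver cells and normalised to three housekeeping genes. Chemicals were applied for 48 h at up to 100 uM, with gain or loss fitted relative to 0.5% DMSO.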

Read-out in test [16]: Cyclin Dependent Kinase Inhibitor 1A (CDKN1A), CDKN1A (gene 1026)
As to the kind of experiment: LTEA_HepaRG_CDKN1A: Life Technologies and Expression Analysis (LTEA) Assay for Cyclin Dependent Kinase Inhibitor 1A (CDKN1A) using HepaRG (AID 2283450; active = hit-call score of the fitted dose curve at least 0.9, where 1 is the maximum; inactive = score below 0.9). Conditions: mRNA level, 48 h; actives raise or lower the signal. The essentials: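 HepaRG, 48 h dosing, 8-pt half-log series from 100 uM top, 0.5% DMSO vehicle, duplicates. Readout: TaqMan qRT-PCR of CDKN1A transcript, housekeeping-normalized (ACTB, GAPDH, POLR2A). Up/down curve fit relative to DMSO.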

Sequence of Peroxisome proliferator-activated receptor gamma (Homo sapiens) (P37231 whole entry, looked up, the tested form may be a part): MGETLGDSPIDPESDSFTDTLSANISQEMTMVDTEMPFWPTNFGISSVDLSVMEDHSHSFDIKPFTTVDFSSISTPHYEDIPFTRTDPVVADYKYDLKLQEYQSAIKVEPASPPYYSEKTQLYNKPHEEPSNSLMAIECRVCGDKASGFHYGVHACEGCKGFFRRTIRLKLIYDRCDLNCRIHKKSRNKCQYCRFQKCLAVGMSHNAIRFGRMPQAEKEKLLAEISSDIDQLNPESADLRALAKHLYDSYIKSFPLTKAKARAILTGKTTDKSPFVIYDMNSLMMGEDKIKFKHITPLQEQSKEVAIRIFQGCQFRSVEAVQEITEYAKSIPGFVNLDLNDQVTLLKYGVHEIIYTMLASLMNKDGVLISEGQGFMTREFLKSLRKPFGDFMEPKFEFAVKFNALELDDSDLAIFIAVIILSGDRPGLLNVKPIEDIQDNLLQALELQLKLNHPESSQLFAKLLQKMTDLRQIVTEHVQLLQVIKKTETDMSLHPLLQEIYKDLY
Sequence of Retinoic acid receptor RXR-alpha (Homo sapiens) (P19793 whole entry, looked up, the tested form may be a part): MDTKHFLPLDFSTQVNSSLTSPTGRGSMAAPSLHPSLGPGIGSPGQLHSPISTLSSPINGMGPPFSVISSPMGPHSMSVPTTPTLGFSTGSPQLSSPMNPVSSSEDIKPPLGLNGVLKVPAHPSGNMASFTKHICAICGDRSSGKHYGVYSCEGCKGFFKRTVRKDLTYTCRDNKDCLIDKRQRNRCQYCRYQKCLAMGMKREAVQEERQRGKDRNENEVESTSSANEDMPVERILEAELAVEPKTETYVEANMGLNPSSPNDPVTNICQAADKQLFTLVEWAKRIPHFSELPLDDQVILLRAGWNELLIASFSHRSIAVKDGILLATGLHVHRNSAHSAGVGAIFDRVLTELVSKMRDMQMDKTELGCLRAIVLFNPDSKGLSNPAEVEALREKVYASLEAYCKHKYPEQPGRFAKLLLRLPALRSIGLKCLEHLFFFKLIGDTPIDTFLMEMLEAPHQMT
Sequence of Fatty acid synthase (Homo sapiens) (P49327 whole entry, looked up): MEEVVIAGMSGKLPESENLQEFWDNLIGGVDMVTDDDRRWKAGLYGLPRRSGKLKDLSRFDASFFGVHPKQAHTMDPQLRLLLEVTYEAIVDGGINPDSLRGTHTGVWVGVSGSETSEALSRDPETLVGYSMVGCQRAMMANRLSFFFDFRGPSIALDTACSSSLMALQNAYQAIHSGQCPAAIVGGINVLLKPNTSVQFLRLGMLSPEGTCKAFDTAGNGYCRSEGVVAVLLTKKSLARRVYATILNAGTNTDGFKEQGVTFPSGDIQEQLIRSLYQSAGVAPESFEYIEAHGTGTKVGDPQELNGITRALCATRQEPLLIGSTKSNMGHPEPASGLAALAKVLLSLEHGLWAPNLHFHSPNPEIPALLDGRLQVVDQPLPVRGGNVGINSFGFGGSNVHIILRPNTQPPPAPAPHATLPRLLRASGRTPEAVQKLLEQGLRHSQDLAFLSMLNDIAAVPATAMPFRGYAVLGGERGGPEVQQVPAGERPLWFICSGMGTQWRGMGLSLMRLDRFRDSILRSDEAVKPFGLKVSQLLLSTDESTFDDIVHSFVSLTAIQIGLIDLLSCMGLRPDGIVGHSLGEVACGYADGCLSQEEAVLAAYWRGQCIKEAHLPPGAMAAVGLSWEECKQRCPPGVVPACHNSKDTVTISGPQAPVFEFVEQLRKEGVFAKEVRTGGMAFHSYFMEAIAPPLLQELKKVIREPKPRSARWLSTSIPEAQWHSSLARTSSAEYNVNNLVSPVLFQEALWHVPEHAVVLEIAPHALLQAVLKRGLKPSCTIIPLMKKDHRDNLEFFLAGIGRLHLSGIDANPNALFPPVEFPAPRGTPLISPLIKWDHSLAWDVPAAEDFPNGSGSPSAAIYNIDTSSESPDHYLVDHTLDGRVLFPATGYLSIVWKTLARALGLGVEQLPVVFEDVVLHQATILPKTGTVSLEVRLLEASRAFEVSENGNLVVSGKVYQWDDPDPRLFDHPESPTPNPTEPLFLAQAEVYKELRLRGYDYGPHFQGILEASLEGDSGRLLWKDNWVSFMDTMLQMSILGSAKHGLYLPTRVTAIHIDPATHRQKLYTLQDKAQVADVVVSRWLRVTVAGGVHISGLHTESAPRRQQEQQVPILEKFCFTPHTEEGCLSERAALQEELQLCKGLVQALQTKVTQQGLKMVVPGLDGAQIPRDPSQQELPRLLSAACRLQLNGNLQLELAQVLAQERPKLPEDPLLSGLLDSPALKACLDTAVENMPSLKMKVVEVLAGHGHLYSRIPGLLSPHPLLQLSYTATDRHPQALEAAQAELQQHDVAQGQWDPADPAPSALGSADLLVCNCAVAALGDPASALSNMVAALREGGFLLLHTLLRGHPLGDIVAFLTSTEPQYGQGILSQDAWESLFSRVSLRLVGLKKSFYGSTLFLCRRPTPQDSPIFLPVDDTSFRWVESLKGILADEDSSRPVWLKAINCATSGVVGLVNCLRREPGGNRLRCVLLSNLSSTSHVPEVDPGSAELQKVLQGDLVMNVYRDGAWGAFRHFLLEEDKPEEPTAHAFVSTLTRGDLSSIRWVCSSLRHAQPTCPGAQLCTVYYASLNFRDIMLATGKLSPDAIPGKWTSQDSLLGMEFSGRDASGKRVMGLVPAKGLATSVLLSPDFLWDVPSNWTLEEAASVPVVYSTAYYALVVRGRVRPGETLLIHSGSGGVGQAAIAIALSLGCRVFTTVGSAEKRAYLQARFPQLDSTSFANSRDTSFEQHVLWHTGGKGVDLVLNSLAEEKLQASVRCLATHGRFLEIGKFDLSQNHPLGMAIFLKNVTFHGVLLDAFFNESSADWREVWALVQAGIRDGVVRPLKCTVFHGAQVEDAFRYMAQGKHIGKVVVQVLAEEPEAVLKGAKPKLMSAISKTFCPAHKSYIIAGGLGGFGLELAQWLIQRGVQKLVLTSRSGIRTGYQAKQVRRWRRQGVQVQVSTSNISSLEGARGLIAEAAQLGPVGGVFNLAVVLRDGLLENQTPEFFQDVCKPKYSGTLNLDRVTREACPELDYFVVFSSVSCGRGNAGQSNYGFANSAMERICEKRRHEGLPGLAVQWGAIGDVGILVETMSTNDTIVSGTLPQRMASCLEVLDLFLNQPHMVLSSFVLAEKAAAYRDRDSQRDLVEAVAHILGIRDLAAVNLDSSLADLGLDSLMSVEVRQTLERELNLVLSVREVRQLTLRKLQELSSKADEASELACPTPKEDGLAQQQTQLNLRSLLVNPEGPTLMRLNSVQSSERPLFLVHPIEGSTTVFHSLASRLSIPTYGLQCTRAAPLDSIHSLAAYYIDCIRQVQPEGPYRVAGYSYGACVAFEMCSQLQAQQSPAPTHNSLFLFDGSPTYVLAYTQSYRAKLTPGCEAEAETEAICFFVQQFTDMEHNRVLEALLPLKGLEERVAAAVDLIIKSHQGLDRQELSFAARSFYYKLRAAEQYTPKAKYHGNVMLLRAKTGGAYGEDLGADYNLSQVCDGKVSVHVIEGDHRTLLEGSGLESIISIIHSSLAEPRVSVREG

With `CCCCCCCC(=O)N(C)C`, the result in test [1], in [2], in [3] and in test [4] was inactive.
For `CCCC1CCC(=O)CC1`, the result in test [1], in [2], in test [3] and in test [4] was inactive.
Regarding `CC(C)CCCC(C)(C)O`, the outcome in test [1], in [2], in [3] and in test [4] was inactive.
Turning to `CC(C)(C)c1cccc(O)c1`, the call in test [1], in test [2], in test [3], in test [4], in test [5] and in test [6] was inactive. Also, the call in test [7], in test [8], in test [9], in test [10], in test [11] and in test [12] was inactive.
For the compound `CCCCCCCCCCO[C@@H]1O[C@H](CO)[C@@H](O)[C@H](O)[C@H]1O`, the result in test [1], in test [2] and in test [4] was inactive.
Take `COC(=O)C(C)Oc1ccc(Oc2ncc(C(F)(F)F)cc2Cl)cc1` (stereo not given): the compound was called inactive in test [1], in [2], in test [3] and in test [4].
Regarding `CCNC(=S)NCC`, the compound was classed as inactive in [1], in [2], in test [3] and in test [4].
Regarding `CC(=O)Nc1cc(S(=O)(=O)O)cc2cc(S(=O)(=O)O)c(N=Nc3ccccc3)c(O)c12`, the AC50 (commonly the concentration at which the activity in the assay is half-maximal) in test [1] was 22.9 µM (active). In addition, the outcome in [2], in test [3] and in [4] was inactive.
Regarding `CCCCN(CCCC)CCCCCCN(CCCC)CCCC`, the result in [1], in [2], in test [3] and in test [4] was inactive.
On to `C=CCCCCCCCCC(=O)OCC`, for which the result in test [1], in test [2], in [3] and in test [4] was inactive.
For `O=C(O)c1ccccc1O`, the call in [1], in [2], in test [3] and in test [4] was inactive.
`CCCCCCOc1ccc(O)cc1`: the compound was classed as inactive in test [1], in test [2], in [3] and in test [4].
In the case of `OC[C@@H](O)[C@H](O)[C@@H](O)[C@@H](O)CO`, the compound was called inactive in test [1], in test [2], in test [3] and in test [4].
On to `CCC(C)COC(=O)CC(C)C` (stereo not given), for which the call in test [1], in [2], in test [3] and in [4] was inactive.
Turning to `c1ccc2scnc2c1`, the outcome in [1], in test [3] and in test [4] was inactive.
For the compound `O=C(O)CS`, the outcome in test [1], in [2], in test [3] and in [4] was inactive.
For `C[C@]12CC[C@@H]3c4ccc(O)cc4CC[C@H]3[C@@H]1CC[C@@H]2O`, the compound was called inactive in [1], in [2], in [3], in test [4], in [7] and in test [13]. For the same compound, the call in test [14] and in test [15] was inactive. Besides, the AC50 in test [5] was 4.37 µM (active); in [6] it was 1.57 µM (active); in test [9], 0.479 µM (active); in test [10] it was 2.63 µM (active); in [11], 3.8 µM (active); in test [12] it was 5 µM (active). The concentration at half-maximal activity (AC50) in test [16] is 80.3 µM (active).
`CCCCC(CC)COCCO` (stereo not given): the compound was called inactive in test [1], in [2], in test [3] and in [4].
On to `CCCCCCCCCCCCS`, for which the AC50 in [1] is 77.6 µM (active); in test [2] it was 93.7 µM (active). Besides, the outcome in test [3] and in [4] was inactive.
In the case of `CC(=O)OC/C=C(C)/C=C/C=C(C)/C=C/C1=C(C)CCCC1(C)C`, in test [1], the AC50 was 27.5 µM (active). For the same compound, the compound was called inactive in test [2], in test [3] and in test [4].
`CCCc1ccc(N)cc1`: the compound was called inactive in test [1], in test [2], in [3] and in test [4].
In the case of `CCCCOCCOCCO`, the compound was called inactive in [13], in test [14], in test [15] and in test [16].
